AC50 and outcome data for 38 molecules are collected here from PubChem BioAssay (EPA / NIEHS).

Structures are written as SMILES. Records with an inconclusive call do not appear. Active and inactive are the calls of the source. The calls were made as follows: active = hit-call score of the fitted dose curve at least 0.9, where 1 is the maximum; inconclusive = response in the unintended direction; inactive = score below 0.9.

This experiment is described as follows: ACEA_ER_AUC_viability: ACEA Biosciences xCELLigence Real-Time Cell Analysis on Estrogen Receptor Agonism for Viability (AID 2283782).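 Also: hit means loss of impedance signal meaning reduced cell growth or viability.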 The procedure, abridged: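 Viability endpoint: reduced impedance area under the curve relative to DMSO, recorded by real-time electrode sensing over ~80 h of continuous exposure. Duplicate plates of T47D in hormone-depleted medium; eight concentrations, 1:4 dilutions, 100 uM maximum.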
By AC50 is commonly meant the concentration at which the activity in the assay is half-maximal. As to `CCC1CCCCC1`, the AC50 is 75.8 µM (active). As for `COc1ccccc1[N+](=O)[O-]`, the outcome was inactive. As for `CC(=O)C1(C)CC2=C(CCCC2(C)C)CC1C` (stereo not drawn), the concentration at half-maximal activity (AC50) is 50 µM (active).

For `CCOC(=O)CCc1ccccc1`, the outcome was inactive. For the molecule `Cc1occc(=O)c1OC(=O)C(C)C`, the result was inactive. In the case of `CCCCCC(C=O)=Cc1ccccc1`, the concentration at half-maximal activity (AC50) is 80 µM (active). As to `CCOC(=O)C(C#N)=C(c1ccccc1)c1ccccc1`, the result was inactive. In the case of `CCC(=O)OCCOc1ccccc1`, the outcome was inactive. `Cc1cc(C)nc(NS(=O)(=O)c2ccc(N)cc2)n1`: the result was inactive. As for `CC(=O)OCCCc1ccccc1`, the call was inactive. For `COc1ccc(CCC(C)=O)cc1`, the result was inactive. In the case of `C/C=C(\C)C(=O)OCCc1ccccc1`, the AC50 is 67.4 µM (active).

For the molecule `COc1ccc(N=Nc2cc(C)c(N=Nc3ccc(S(=O)(=O)O)cc3)cc2OC)cc1`, the result was inactive.

Turning to `C=Cc1ccncc1`, the AC50 was 37.3 µM (active). For the molecule `COC(=O)c1ccc(OC)cc1`, the result was inactive. Consider `O=CCc1ccccc1`, for which the AC50 is 78.6 µM (active). Regarding `COC(=O)C=C(C)CCC=C(C)C`, the result was inactive.

Turning to `ClC(c1ccccc1)(c1ccccc1)c1ccccc1`, the concentration at half-maximal activity (AC50) was 82.6 µM (active).

For `CCCCCCCC(=O)OCC(O)CO` (stereo not drawn), the molecule was called inactive. On to `CSCCC=O`, for which the AC50 is 85.8 µM (active).

Consider `Nc1ccc(NCCO)c([N+](=O)[O-])c1`, for which the molecule was called inactive.

As for `CN1C(=O)c2ccccc2C1=O`, the outcome was inactive. Same read-out and setting: as for `COS(=O)(=O)O`, the entry is “inactive”. Still for that read-out and setting: as for `O=C(O)c1ccc(O)cc1`, the entry is “inactive”. For the molecule `C=CC(=O)OCCC#N`, the half-maximal activity concentration (AC50) is 66.7 µM (active). As to `CCCC(C)=O`, the call was inactive.

With `CC(=O)CC(=O)Nc1ccc(C)cc1C`, the molecule was classed as inactive. On the same count and under the same terms, as for `CCOC(=O)CC(C)O` (stereo not drawn), the entry is “inactive”; as for `CN1CCOCC1`, “inactive”. As for `COc1ccc(COC(C)=O)cc1`, the outcome was inactive. Same read-out and setting: as for `Nc1ccc(Cl)c([N+](=O)[O-])c1`, the entry is “inactive”; as for `CCCCCCC(C)(C)S`, “inactive”. Take `CC(=O)Nc1ccc(C(=O)CCl)cc1`: the AC50 is 21.5 µM (active). The same measure, in the same setting: as for `C=C1CC[C@H](O)C/C1=C/C=C1\CCC[C@]2(C)[C@@H]([C@H](C)/C=C/[C@H](C)C(C)C)CC[C@@H]12`, the figure is 79.1 µM (active); as for `CCCCCCC(CO)CCCC` (stereo not drawn), 76.9 µM (active).

In the case of `Brc1ccc(Br)c(Br)c1`, the half-maximal activity concentration (AC50) is 34.9 µM (active).

On to `CCOc1ccc(N=Nc2ccc(C=Cc3ccc(N=Nc4ccc(OCC)cc4)cc3S(=O)(=O)O)c(S(=O)(=O)O)c2)cc1`, for which the molecule was called inactive. On the same count and under the same terms, as for `CC(C)NCC(O)COc1ccc(CC(N)=O)cc1` (stereo not drawn), the entry is “inactive”.
